# Reference: PubChem BioAssay (NCATS)
# “And” between values parts separate entries of the source, which are not always exact repeats. Equal entries are not always repeated. Results filed as inconclusive are left out. The source made the active and inactive calls. The call rests on the fitted dose curve; in most records, active means well fitted inhibition curve with a large enough effect in the repeat runs; inconclusive means weak or mixed curves; inactive means no such curve, though single readings can be large or run the other way.
# Target: Cytochrome P450 2C9 (Homo sapiens) (UniProt P11712)
# Sequence (P11712 whole entry, looked up): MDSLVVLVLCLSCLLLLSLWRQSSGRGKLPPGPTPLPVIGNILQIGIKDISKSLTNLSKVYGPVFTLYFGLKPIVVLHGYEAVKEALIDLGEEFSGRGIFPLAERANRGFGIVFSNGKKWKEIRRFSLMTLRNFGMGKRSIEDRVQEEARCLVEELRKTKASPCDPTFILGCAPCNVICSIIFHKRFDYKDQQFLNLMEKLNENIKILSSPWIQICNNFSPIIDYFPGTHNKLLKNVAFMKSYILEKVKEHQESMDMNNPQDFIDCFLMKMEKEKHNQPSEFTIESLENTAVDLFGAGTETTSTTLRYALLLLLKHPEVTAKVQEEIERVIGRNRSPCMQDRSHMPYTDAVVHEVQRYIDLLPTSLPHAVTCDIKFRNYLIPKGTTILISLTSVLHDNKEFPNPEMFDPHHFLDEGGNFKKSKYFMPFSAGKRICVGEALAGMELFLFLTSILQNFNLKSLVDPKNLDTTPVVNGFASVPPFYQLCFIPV
# Test: Cytochrome P450 family 2 subfamily C member 9 (CYP2C9) small molecule antagonists: luciferase biochemical (cell-free) qHTS assay (AID 1645842); further: nearly all actives have a fitted effect of over 55% in size
# Conditions: P450-Glo CYP2C9 enzyme assay, luciferin luminescence; series mostly up to 57.4 µM; activity change, negative = inhibition: at the top concentration
# Summary of the method: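 Luminescence, after 20 min with luciferin detection reagent, reflected CYP2C9 turnover during a 1 h NADPH-driven reaction at 37C. Enzyme-substrate mix contained 0.4% bovine serum albumin and was preincubated with compound 10 min at room temperature.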
# On the % scale 0 is the no-effect control and ±100 the full control effect; potency means the concentration at half of the fitted maximal effect.
Compound,Potency,"activity change, negative = inhibition"
Cc1cc(C)c(/C=C2\C(=O)Nc3ccccc32)[nH]1,9.77 µM (active),–
CSc1ccc(C(=O)c2[nH]c(=O)[nH]c2C)cc1,–,12.1% (inactive)
CCCC(C(=O)OCCN(CC)CC)(c1ccccc1)c1ccccc1,6.17 µM (active),–
C[C@]12C=CC(=O)C=C1CC[C@H]1[C@@H]3C[C@@H](O)[C@](O)(C(=O)CO)[C@@]3(C)C[C@H](O)[C@@]12F,–,-2.33% (inactive)
COc1cc2c(cc1OC)-c1cc(=Nc3c(C)cc(C)cc3C)n(C)c(=O)n1CC2,0.49 µM (active),–
CCOC(=O)C1=C(C)NC(C)=C(C(=O)OC)C1c1cccc([N+](=O)[O-])c1 (stereo unspecified),0.436 µM (active),–
Cc1nnc(SCC2=C(C(=O)O)N3C(=O)[C@@H](NC(=O)Cn4cnnn4)[C@H]3SC2)s1,–,-4.02% (inactive)
OC(CCN1CCCCC1)(c1ccccc1)C1CCCCC1 (stereo unspecified),–,0.634% (inactive)
CCNC(=O)N1CCN(CCCC(c2ccc(F)cc2)c2ccc(F)cc2)CC1,–,-23.2% (inactive)
CC(C)NCC(O)c1cc(O)cc(O)c1 (stereo unspecified),–,2.57% (inactive)
COCCCC/C(=N\OCCN)c1ccc(C(F)(F)F)cc1,11 µM (active),–
C[C@]12CC[C@@H]3c4ccc(O)cc4C[C@@H](CCCCCCCCCS(=O)CCCC(F)(F)C(F)(F)F)[C@H]3[C@@H]1CC[C@@H]2O (stereo partly specified),1.38 µM (active),–
CCCCCN(CCCCC)C(=O)C(CCC(=O)O)NC(=O)c1ccc(Cl)c(Cl)c1 (stereo unspecified),1.38 µM (active),–
CC(=O)Oc1cc(C(C)C)c(OCCN(C)C)cc1C,–,2.83% (inactive)
CCCCOCCOCCOCc1cc2c(cc1CCC)OCO2,340 nM (active) and 123 nM (active),–
CCN(CC)CCCN(c1ccccc1)C1Cc2ccccc2C1,–,5.95% (inactive)
C[C@H](CS)C(=O)N1CCC[C@H]1C(=O)O,–,1.81% (inactive)
CO[C@@]1(NC(=O)CSCC#N)C(=O)N2C(C(=O)O)=C(CSc3nnnn3C)CS[C@@H]21,–,-3.15% (inactive)
CNCCC(Oc1ccccc1OC)c1ccccc1 (stereo unspecified),–,4.13% (inactive)
CN(C)CCCN1c2ccccc2Sc2ccc(C(F)(F)F)cc21,–,-12.7% (inactive)
NC(=Nc1ccccc1)Nc1ccccc1,inactive,–
CCN1CCc2nc(N)oc2CC1,–,1.82% (inactive)
CCCN1C[C@H](CSC)C[C@@H]2c3cccc4[nH]cc(c34)C[C@H]21,–,-20.5% (inactive)
CC(=O)[C@]1(O)Cc2c(O)c3c(c(O)c2[C@@H](O[C@H]2C[C@H](N)[C@H](O)[C@H](C)O2)C1)C(=O)c1ccccc1C3=O,–,-22.3% (inactive)
CNCCCN1c2ccccc2CCc2ccccc21,inactive,–
CCCOc1ccccc1-c1nc2n[nH]nc2c(=O)[nH]1,–,4.91% (inactive)
